Autofluor counter: counter-screen for toxin protease inhibitors: compound fluorescence; hit rate 3.1% among 360,000; fluorescence intensity (concentration not given with the values); compound autofluorescence counterscreen, microsphere flow cytometry; stronger effect = higher value; in the data active = fluorescence intensity above about 16000; inconclusive = no clear call, values can overlap the other calls
BoNT A protease: BoNT A light chain protease inhibition | multiplex microsphere protease substrate cleavage, flow cytometry | inhibition, % at 10 µM | hit rate 0.17% among 360,000 | AID 588499
SARS 3CLpro inh: SARS-CoV 3CLpro protease inhibition; P0C6X7; recombinant SARS-CoV 3CLpro, quenched FRET peptide cleavage; inhibition, % at 6 µM; hit rate 0.14% among 290,000; AID 1706; in the data active = inhibition above about 12%
BoNT F protease: blocks Botulinum neurotoxin F light chain protease; Multiplex microsphere protease cleavage assay, flow cytometry; AID 588497; inhibition, % at 10 µM; hit rate 0.22% among 360,000; in the data active = inhibition above about 35%, passing the limit was not always enough; inconclusive = no clear call, values can overlap the other calls
Anthrax LF inh2: blocks Bacillus anthracis lethal factor protease. P15917. multiplex microsphere protease cleavage assay, LF. inhibition, % at 10 µM. hit rate 0.12% among 360,000
Target sequence (P15917 whole entry, looked up): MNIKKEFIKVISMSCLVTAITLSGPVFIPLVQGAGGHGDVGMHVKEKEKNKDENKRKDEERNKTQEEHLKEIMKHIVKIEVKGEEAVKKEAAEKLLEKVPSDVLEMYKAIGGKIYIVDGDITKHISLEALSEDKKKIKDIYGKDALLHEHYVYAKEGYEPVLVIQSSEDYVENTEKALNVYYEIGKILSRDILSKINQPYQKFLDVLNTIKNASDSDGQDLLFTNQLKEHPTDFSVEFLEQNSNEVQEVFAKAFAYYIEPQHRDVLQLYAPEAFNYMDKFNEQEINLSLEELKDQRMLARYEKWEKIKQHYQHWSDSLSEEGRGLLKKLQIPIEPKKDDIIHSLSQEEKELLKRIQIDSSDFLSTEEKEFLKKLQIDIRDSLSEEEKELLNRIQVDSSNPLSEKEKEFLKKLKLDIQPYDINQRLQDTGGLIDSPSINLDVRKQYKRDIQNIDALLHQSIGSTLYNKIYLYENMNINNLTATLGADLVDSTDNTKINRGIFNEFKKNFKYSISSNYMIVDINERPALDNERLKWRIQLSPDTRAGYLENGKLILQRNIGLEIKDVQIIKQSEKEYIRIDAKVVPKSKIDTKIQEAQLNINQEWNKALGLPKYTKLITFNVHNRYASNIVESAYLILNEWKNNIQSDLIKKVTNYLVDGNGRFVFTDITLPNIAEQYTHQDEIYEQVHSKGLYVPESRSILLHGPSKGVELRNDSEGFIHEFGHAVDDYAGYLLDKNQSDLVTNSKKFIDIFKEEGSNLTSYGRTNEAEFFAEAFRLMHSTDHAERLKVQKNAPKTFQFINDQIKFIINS
BJeLR viability: kills HRASV12-expressing BJeLR cells; hit rate 0.17% among 300,000; inhibition, % (concentration not given with the values); AID 1554; BJeLR (HRASV12) viability, CellTiter-Glo ATP luminescence, 48 h; in the data active = inhibition above about 50%; inconclusive = no clear call, values can overlap the other calls
A number is an active result; 0 = inactive; ? = inconclusive; - = no result given. Only some compounds are listed: those with a hit (about 3.6% of all), similar ones and a draw of the others. Rule as the data show it, unless noted: active = inhibition above about 30%; inconclusive = no clear call, values can overlap the other calls; inactive = below that.

SMILES	Autofluor counter	BoNT A protease	SARS 3CLpro inh	BoNT F protease	Anthrax LF inh2	BJeLR viability
CSc1ccccc1NC(=O)C1(C)CCN1C(=O)Cc1ccccc1Cl (stereo unspecified)	0	0	-	0	0	-
COc1cccc(CN2CCN(c3ncccn3)CC2)c1	22009	0	0	0	0	0
Cc1cc(C)c2c(CN3CCN(c4ccccc4F)CC3)cc(=O)oc2c1	0	0	-	0	0	-
CC(C)OCCCn1c(=S)[nH]c2ccc(N3CCOCC3)cc2c1=O	20555	0	0	0	0	0
Cc1ccc(C(=O)Nc2ccc(CC(=O)O)cc2)o1	18362	0	0	0	0	0
CCSC1=C(C#N)C(c2ccccc2Cl)CC(=O)N1 (stereo unspecified)	0	0	0	0	0	0
COCCn1c(Cc2ccccc2)nnc1SCC(=O)NC(C)(C)C	0	0	0	0	0	0
CC1=NN(c2ccccc2)C(=O)/C1=C\N1CC(C)OC(C)C1 (stereo unspecified)	16159	0	0	0	0	0
CC(=O)c1c(C)[nH]c(C(=O)CN2C(=O)NC3(CCCCC3C)C2=O)c1C (stereo unspecified)	0	0	-	0	0	-
O=C(/C=C/c1ccccc1)N1CCCN(C(=O)/C=C/c2ccccc2)CC1	20323	0	0	0	0	0
Brc1ccc(Oc2ncc(CN3CCOCC3)s2)cc1	18177	?	0	0	0	0
c1nc(NC2CCCCC2)c2[nH]cnc2n1	19676	0	0	0	0	0
COc1cc(O)c(C(CC(=O)N2CCCCC2)c2ccc(N(C)C)cc2)c(OC)c1 (stereo unspecified)	0	0	-	0	0	0
COc1cc(C2NC(=O)C(C#N)=C(Nc3cccc(C)c3)S2)ccc1O (stereo unspecified)	0	0	0	0	0	0
O=C1N(CN2CCC3(CC2)OCCO3)c2ccccc2C12OCCCO2	22108	0	0	0	0	0
O=C(Nc1ccon1)c1ccc(Cl)s1	17115	?	0	0	0	0
COCCNC(=O)CCC(=O)NNc1nc2ccccc2c2nc(-c3ccccc3)nn12	0	0	0	0	0	0
Cc1ccc(S(=O)(=O)Nc2ccc(Cl)cn2)cc1C	0	0	0	0	0	0
CN1CCN(C(=O)CCN2C(=O)/C(=C/c3cccc(Br)c3)SC2=S)CC1	0	0	0	0	0	0
CC1(C)NC(=O)N(CCCCOc2ccc3ccccc3c2Cl)C1=O	24165	0	0	0	0	0
Cc1cc(C)c(NC(=O)C(C)Sc2nc3ccc(N4C(=O)c5ccccc5C4=O)cc3s2)c(C)c1 (stereo unspecified)	16290	?	0	0	0	0
CC(C)CNC(=O)C1CCCN(C(=O)NCc2ccccc2)C1 (stereo unspecified)	0	0	0	0	0	0
CC(=O)c1ccccc1OCCCN1CCCCC1	0	0	0	0	0	0
CC(C)NS(=O)(=O)c1ccc(N2C(=O)c3ccccc3C2=O)cc1	19293	0	0	0	0	0
CCCCc1ccc(NC(=O)c2c(C)noc2C)cc1	17390	0	0	0	0	0
SMILES	Autofluor counter	BoNT A protease	SARS 3CLpro inh	BoNT F protease	Anthrax LF inh2	BJeLR viability
O=C(NCc1ccccc1)c1cccc(OCC(=O)N2CCN(C(=O)c3ccco3)CC2)c1	20088	?	0	0	0	0
CCN(CC)c1ccc(C=Nc2ccccc2C)c(O)c1	0	51	0	0	34	0
CC1(C)CC(=O)c2sc(NC(=O)C3CC3)nc2C1	0	0	0	0	0	0
COc1ccccc1Oc1ccc(S(=O)(=O)NCc2ccccn2)cc1	23518	0	0	0	0	0
O=C(NC(Cc1ccccc1)C(=O)N1CCN(c2ccccc2O)CC1)c1ccccc1 (stereo unspecified)	0	0	-	0	0	-
COc1cc2c(c(OC)c1OC)-c1ccc(OC)c(=O)cc1[C@@H](N(C)CC#CCO)CC2	0	0	0	0	0	0
CS(=O)(=O)N(CC(=O)N1CCN(c2ccccc2F)CC1)C1CCCCC1	0	0	0	0	0	0
CCOC(=O)N1CCC2(CC1)NC(=O)c1ccccc1N2	0	0	-	0	0	-
COc1ccc(C(O)P(=O)(OC2CCCCC2)c2ccc(N(C)C)cc2)cc1OC (stereo unspecified)	22879	0	0	0	0	0
CCOC(=O)N1CCN(C(=O)c2cccc(-n3c(=S)[nH]c4cc(Cl)ccc4c3=O)c2)CC1	20777	0	0	0	0	0
Cc1cc(C(F)(F)F)n(-c2nc(C(=O)Nc3cccnc3)cs2)n1	0	0	0	0	0	0
CNc1nc(Oc2ccccc2C(=O)OC)nc(SC)n1	21738	0	0	0	0	0
O=C(O)CCCC(=O)Nc1cccc(-c2nc3ccccc3[nH]2)c1	16669	0	0	0	0	0
O=C(Cc1cccs1)N/N=C/C(Cl)=C/c1ccccc1	0	0	0	0	0	0
CCN(CC)C(=O)C1=C(C)N(CCCOC)C(=O)C(CC(=O)NC2CCCC2)C1 (stereo unspecified)	0	0	-	0	0	-
Cc1ccc2c(c1)c1c3n2CCCN(Cc2ccccc2)C3CCC1 (stereo unspecified)	16950	?	0	0	0	0
CCOC(=O)/C(=C\C=C1/Sc2cc(OCC)c(OCC)cc2N1CC)C(C)=O	33036	0	0	48.9	0	0
CCC(C)N(CC(=O)Nc1cccc(C)c1C)C(=O)CCl (stereo unspecified)	0	0	0	0	0	0
COc1ccc(-c2nc3ccccc3c(=O)n2NC(=S)N(C)C)cc1	0	0	0	0	0	0
Cn1c(-c2ccc(F)cc2)cnc1NCc1ccc(F)cc1	0	0	0	0	0	0
CCCSC1=C(C#N)C(c2ccc(Cl)cc2Cl)CC(=O)N1 (stereo unspecified)	24553	0	0	0	0	0
CS(=O)(=O)Nc1ccc(C(=O)Nc2ccccc2C(=O)N2CCCC2)cc1	20057	0	0	0	0	0
CCOC(=O)C(=O)N(C)c1c(CC)nc2c(OCc3cc(Cl)cc(Cl)c3)cccn12	0	0	-	0	0	-
Cc1cc(C)cc(OCC(=O)OCC(=O)N2CCc3ccccc32)c1	0	0	-	0	0	0
CC(C(=O)NCCCn1ccnc1)(c1ccccc1)c1ccccc1	0	0	0	?	0	0
SMILES	Autofluor counter	BoNT A protease	SARS 3CLpro inh	BoNT F protease	Anthrax LF inh2	BJeLR viability
CCOc1cc(CNn2cnnc2)ccc1OCC(=O)NC1CCCCC1	21782	0	0	0	0	0
CCn1c(COc2ccc(=O)n(-c3ccccc3)n2)nnc1SCc1ccc(OC)cc1	0	0	0	0	0	0
COc1ccc(N2CC(C(=O)NCCc3ccc(OC)c(OC)c3)CC2=O)cc1 (stereo unspecified)	22233	0	0	0	0	0
COc1cc2c(cc1OC)CN(C(C)C(=O)Nc1ccc(NC(C)=O)cc1)CC2 (stereo unspecified)	17392	0	0	0	0	0
COc1cc(NC(=S)NC(=O)c2ccccc2F)ccc1NC(=O)c1ccco1	0	0	0	0	0	0
CC(C)On1c(SC(C)C)nc2ccccc2c1=O	22943	0	0	0	0	0
C[C@@H]1CN([C@@H](C)CO)C(=O)c2cc(Br)cnc2O[C@H]1CN(C)C(=O)c1ccncc1	0	0	-	0	0	-
COc1cccc(CC2(CO)CCN(CC3=CC[C@H]4C[C@@H]3C4(C)C)CC2)c1	0	0	0	0	0	-
O=C(NCc1ccc2c(c1)OCO2)c1cccc(S(=O)(=O)N2CCCCC2)c1	17025	?	0	0	0	0
